Hits are enriched below; roughly 0.44% of the tested compounds scored in any of these assays.
YopH PTP inh – inhibitors of Yersinia enterocolitica YopH tyrosine phosphatase; fluorescence Ex485/Em525; inhibition, % (no concentration beside the values); 140,000 compounds, 0.16% hits; AID 898; in the data active means inhibition above about 50%
RmlC RmlD mix – inhibitors of RmlC and RmlD coupled enzymes; RmlC/RmlD coupled enzyme inhibition, 384-well mixture HTS; inhibition, % at 5.5 µM; 110,000 compounds, 0.39% hits; in the data active means inhibition above about 30%, passing the limit was not always enough
Hits are given with their value; i = inactive; nt = no result shown.

SMILES | YopH PTP inh | RmlC RmlD mix
CCOC(=O)c1sc2nc(N3CCCC3)c3c(c2c1N)CC(C)(C)OC3 | i | 45.1
Cc1cc2oc(=O)c3c(c2cc1OC(=O)c1ccco1)CCCC3 | i | i
Cc1nc(SCC(=O)CC(=O)OC(C)C)c(C#N)c(C)c1C | i | i
Cc1ccc2c(c1)c1ncnc(N3CCC4(CC3)OCCO4)c1n2C | i | i
O=C1C(N2CCOCC2)=C(n2nnc3ccccc32)C(=O)c2ccccc21 | 68.7 | i
CCn1c(SCC(=O)Nc2ccc(NC(=O)c3ccco3)c(OC)c2)nc2ccccc2c1=O | i | 95.0
Cc1ccc(NC2=C(N3CCCCC3)C(=O)c3ccccc3C2=O)cc1 | 75.6 | i
CCC(=O)Oc1ccc2oc(=O)cc(C)c2c1 | i | nt
CCOC(=O)NC(=O)c1cn(CCN(C)C)c(=O)[nH]c1=O | i | nt
CCN(C(=O)CN1CCN(S(=O)(=O)c2ccccc2C(F)(F)F)CC1)c1c(N)n(Cc2ccccc2)c(=O)[nH]c1=O | i | nt
CCOC(=O)c1c(NC(=O)c2nn(CC)cc2Br)c(C#N)nn1-c1ccccc1 | 52.2 | i
CCCCCn1c(NC(=O)c2ccco2)c(C(=O)OCC)c2nc3ccccc3nc21 | i | nt
CC1(C)CC(=O)C=C(Nc2cccc(O)c2)C1 | i | i
O=C(CN1C(=O)C2CC=CCC2C1=O)Nc1nnc(SCc2c(Cl)cccc2Cl)s1 (centres undefined) | i | i
CCCCC1(Cc2cccc([N+](=O)[O-])c2)C(=O)N(c2ccccc2)N(c2ccccc2)C1=O | i | i
Cc1csc(N2CCc3ccccc32)n1 | 53.8 | i
O=C1C2=C(c3ccccc31)[N+](=O)C1CCCCC1N2[O-] (centres undefined) | i | i
COC(=O)Cc1c(C)c2cc(Cl)c(OC(=O)c3ccco3)cc2oc1=O | i | nt
COc1ccc(N(C(=O)CCl)C(C)(C(=O)Nc2c(C)cccc2C)c2ccccn2)cc1 (centres undefined) | i | nt
CC(C)CNC(=O)c1coc(=O)c(Br)c1 | i | i
Cc1ccc(-c2nnc(SCC(=O)n3c4c(c5ccccc53)CCCC4)o2)cc1 | i | nt
Cc1nc2c(sc3nc4c(cc32)COC(C)(C)C4)c(=O)n1Cc1ccccc1 | i | i
CCOC(=O)c1c2c(n(C)c1C)C(=O)C(=O)c1ccc(Br)cc1-2 | 88.5 | i
Cn1c(=O)oc2cc(S(=O)(=O)Nc3ccc4c(c3)OCO4)ccc21 | i | i
Cc1ccc(S(=O)(=O)N(c2nc(NC(C)C)nc(NC(C)C)n2)n2cnnc2)cc1 | i | nt
SMILES | YopH PTP inh | RmlC RmlD mix
Cc1ccc(NC(=O)/C(=C\c2ccccc2)NC(=O)/C=C/c2ccccc2)cc1 | i | i
O=C1Nc2ccc(F)cc2C12SCCS2 | i | nt
O=C(NCCN1CCCCC1)c1ccc(=O)oc1 | i | 47.8
CCOC(=O)Cn1nc(-c2ccccc2)nc1-c1ccccc1 | i | i
COc1ccc(C(=O)N(Cc2ccco2)C(C(=O)NC2CCCC2)c2ccc(O)cc2)cc1OC (centres undefined) | i | i
C=CC[C@]12C=C(OC)C(=O)C=C1O[C@@H](c1ccc3c(c1)OCO3)[C@H]2C | nt | i
CSc1nccc(Oc2ccc(C#N)cc2)n1 | i | nt
O=C(/C=C/c1ccc(O)cc1)c1ccc(NC2=C(N3CCCCC3)C(=O)c3ccccc3C2=O)cc1 | 92.8 | i
Cn1c(COc2ccccc2)nnc1SCc1nc2ccccc2[nH]1 | 70.7 | i
O=C1CC(c2ccccc2)c2cc(O)ccc2O1 (centres undefined) | 70.0 | i
COc1ccc(C(=O)/C=C/c2ccc(O)cc2)cc1 | nt | i
CCn1nnnc1SCC(=O)c1cc(OC)ccc1OC | i | i
O=C(CN1CCN(Cc2ccccc2)CC1)N1CCCc2c1c(=O)oc1ccc(O)cc21 | i | nt
COc1ccc(-c2cc3nc4n(c(=O)c3s2)CCC4)cc1 | i | 49.7
CCOC(=O)c1nn(-c2ccccc2)c(C#N)c1NC(=O)c1nn(CC)cc1Br | i | i
O=C(COc1ccccc1)Nc1cccc(-c2nc3cc4ccccc4cc3[nH]2)c1 | i | i
Cc1cc(C)n(-c2nc3c(c(=O)n(C)c(=O)n3C)n2CC(O)COc2ccccc2C)n1 (centres undefined) | i | nt
CC(C)CC(NC(=O)C(COC(C)(C)C)NC(=O)C(Cc1ccc(O)cc1)NC(=O)C(CO)NC(=O)C(Cc1c[nH]c2ccccc12)NC(=O)C(Cc1cnc[nH]1)NC(=O)C1CCC(=O)N1)C(=O)N[C@@H](CCCN=C(N)N)C(=O)N1CCCC1C(=O)NNC(N)=O (some centres undefined) | nt | i
CCn1nc(-c2ccccc2)nc2c(=O)n(C)c(=O)nc1-2 | 101.5 | i
O=C1C(Nc2cccc(O)c2)=C(N2CCCCC2)C(=O)c2ccccc21 | 80.7 | i
O=C(Nc1nc(-c2cccc3ccccc23)cs1)c1cnccn1 | i | nt

Source: PubChem BioAssay
